In all, about 300,000 compounds went through this assay and about 37,000 (12%) were called active. Cut-off read from the data, not from the text of the source: active = max response mostly above about 13% (no sharp cut-off); inactive = mostly below about 14%. The sample as a whole holds a higher share of actives than the screen did.
Experiment: Cycloheximide Counterscreen for Small Molecule Inhibitors of Shiga Toxin; note: read at 38.3 µM for the half of the compounds with a filed dose; 0% is about no effect
Conditions: cell reporter, cycloheximide protein synthesis inhibition counterscreen; hits give high values

Row | Compound | max response
1 | O=C(CCc1ccccc1)NCCc1cccs1 | 36.1% (active)
2 | Cc1ccc(O)c(CNc2nc3ccccc3n2C)c1 | 35% (active)
3 | COc1cc(/C=N/NC(=S)Nc2cccnc2)cc(OC)c1O | 14% (inactive)
4 | CCOc1c2ccc(C(=O)NCc3ccc(OC(F)(F)F)cc3)cc2nn1C | -3.46% (inactive)
5 | CC(C)(C)NC(=O)NCc1ccco1 | -1.96% (inactive)
6 | CC1CCN(C(=O)c2ccc(CSc3ccc(Cl)cc3)cc2)CC1 | -3.83% (inactive)
7 | Oc1oc(-c2ccccc2Br)nc1/C=N/c1ccccn1 | 34.5% (active)
8 | CCC1Oc2ccccc2N(CC(=O)NCCCN2CCN(CC)CC2)C1=O (stereo unspecified) | -1.43% (inactive)
9 | CCOC(=O)C(Cc1ccc(N)cc1)N1C(=O)c2ccccc2C1=O (stereo unspecified) | 15% (inactive)
10 | Cc1nc(NC(=O)c2ccc3c(c2)OCCO3)ccc1Br | 57.9% (active)
11 | Cc1occc1C(=O)Nc1nnc(-c2ccncc2)s1 | 15.8% (inactive)
12 | O=C(Nc1ccc2sc3ccccc3c(=O)c2c1)c1ccccc1Cl | 40.4% (active)
13 | CCOC(=O)c1cc(C)nc(S(C)(=O)=O)c1C#N | 24.3% (active)
14 | O=C(NCc1ccc2c(c1)OCO2)C(=O)NCC1OCCN1S(=O)(=O)c1ccc(F)cc1 (stereo unspecified) | 0.524% (inactive)
15 | Cc1nn(C)c(Oc2ccccc2)c1CCNS(=O)(=O)c1ccc(F)cc1 | -1.22% (inactive)
16 | CCCCN(C)CCNC(=O)C1CCCN(S(=O)(=O)c2cccc3nsnc23)C1 (stereo unspecified) | -7.69% (inactive)
17 | O=C(Nc1ccccc1F)C1C2C=CC3(O2)C1C(=O)N(c1cccnc1)C3C(=O)NC1CCCCC1 (stereo unspecified) | 41.8% (active)
18 | CCOc1ncccc1C(=O)OCc1cn2cc(Cl)ccc2n1 | 9.62% (inactive)
19 | CC1(C)C2CCC1(CS(=O)(=O)NCCc1c[nH]c3ccccc13)C(=O)C2 (stereo unspecified) | -4.31% (inactive)
20 | Cc1ccc(C2=Nc3c(ccc4ccccc34)C(c3ccncc3)=NN2)cc1 | 1.6% (inactive)
21 | CC(C)=CCc1c(O)c(CC=C(C)C)c2occ(-c3ccc(O)cc3)c(=O)c2c1O | 10.9% (active)
22 | COc1ccc(OC)c(-c2c(=O)n(OCc3ccccc3Br)c3ccccc3[n+]2[O-])c1 | -4.9% (inactive)
23 | O=C(NCCOc1cccnc1)c1ccc(OC2CCN(Cc3ccccn3)CC2)cc1 | 10.4% (inactive)
24 | O=C(NCCCn1ccnc1)Nc1ccc(Cl)cc1Cl | -6.88% (inactive)

Row | Compound | max response
25 | COC(=O)Cc1cnc(NC(=O)CSc2nc(C(C)C)cc(=O)[nH]2)s1 | -1.1% (inactive)
26 | CCOC(=O)c1ccc(NC(=O)Cn2nnc(-c3ccc(C)cc3)n2)cc1 | -3.53% (inactive)
27 | C=CCNC(=O)c1sc(SC)cc1-c1ccc(Cl)cc1 | -0.634% (inactive)
28 | NC(=O)c1oc2ccccc2c1NC(=O)Cc1ccccc1 | -2.17% (inactive)
29 | COc1ccc(/C=C/CN2CCCC(C(=O)c3cc(F)ccc3F)C2)cc1 (stereo unspecified) | 4.59% (inactive)
30 | O=C(Nc1ccccc1)Nc1nc2ccccc2s1 | 37.9% (active)
31 | Cc1ccc(CNC(=O)CCC(=O)N2CC(C)Sc3ccccc32)cc1 (stereo unspecified) | -1.08% (inactive)
32 | N#Cc1cccc(NC(=O)CN2CCCCCC2)c1 | 4.22% (inactive)
33 | O=C(c1ccc(C(F)(F)F)cc1)C1CCCN(C(=O)c2csnn2)C1 (stereo unspecified) | 1.58% (inactive)
34 | COc1cc(NC(=O)c2ccc3c(c2)OCO3)ccc1NC(=O)c1cccs1 | 17.8% (active)
35 | C/C(CC(=O)NCc1ccc(Cl)cc1)=N\NC(=O)COc1ccc(C)cc1Br | -1.26% (inactive)
36 | CCN(CC)CCN(C(=O)c1cc(Cl)sc1Cl)c1nc2cc3c(cc2s1)OCO3 | 11.7% (inactive)
37 | CC(C)c1ccc(Nc2ncccc2C#N)cc1 | 43.2% (active)
38 | Cc1cccc(N2CCN(C(=O)COCc3cc(-c4ccc5c(c4)OCO5)on3)CC2)c1C | 13.7% (inactive)
39 | COc1ccc(-c2noc(CCCC(=O)NC3CCCC3)n2)cc1OC | 3.35% (inactive)
40 | CCN(CC(=O)Nc1ccc2c(c1)OCCO2)Cc1cc(=O)oc2cc(C)c(C)cc12 | 11.2% (active)
41 | CSc1ccc(/C=N\NC(=O)CC(=O)NC(C)C)cc1 | 1.43% (inactive)
42 | C/C(=C\c1ccccc1)C1NC(=O)c2c(sc3c2CCCC3)N1 (stereo unspecified) | 36.6% (active)
43 | CCN1CC(CN(C)Cc2nc(-c3ccc(Cl)cc3)no2)CC1=O (stereo unspecified) | 6.16% (inactive)
44 | COc1cccc(CN(C)CC(O)COC(c2ccccc2)c2ccccc2C)c1 (stereo unspecified) | -4.62% (inactive)
45 | O=C(c1cnc(Cl)c(Cl)c1)N1CCN(S(=O)(=O)c2ccc(F)cc2)CC1 | -7.24% (inactive)
46 | Cc1ccc(C(=O)N2CCCCCC2)cc1Br | 10.4% (inactive)
47 | O=c1c2c(nc3n1CCCCC3)sc1c(O)cccc12 | 12.7% (inactive)
48 | CCOC(=O)CNc1nc(Cl)nc(Nc2ccc(OC)cc2OC)n1 | -3.67% (inactive)

Row | Compound | max response
49 | Cc1ccc(-c2cn3cc(C)ccc3n2)cc1 | -15.5% (inactive)
50 | CC1CCN(C(=O)/C(=C\c2ccccc2F)NC(=O)c2ccccc2)CC1 | 8.12% (inactive)
51 | Cn1ncc(Br)c1C(=O)NCc1cccs1 | 2.99% (inactive)
52 | Brc1ccc(C2CC(c3ccccc3)=Nc3ccccc3N2)cc1 (stereo unspecified) | 43.8% (active)
53 | CC(C)(C)c1ccc(C(=O)NCCC(=O)NCc2ccco2)cc1 | 6.14% (inactive)
54 | O=C(N/C(=C\c1ccc(F)cc1)C(=O)N1CCCCCC1)c1ccccc1 | -2.25% (inactive)
55 | CCc1ccccc1NC(=O)c1cc(-c2ccc3c(c2)OCO3)on1 | 4.1% (inactive)
56 | CCCCNS(=O)(=O)c1ccc2nc(SCC(=O)Nc3cc(C)cc(C)c3)[nH]c2c1 | -6.32% (inactive)
57 | O=C(c1ccc(Cl)cc1)n1cnc2ccccc21 | -2.21% (inactive)
58 | CCOc1ccc(N/C(N)=N/c2nc(C)c(C)c(=O)[nH]2)cc1 | 0.863% (inactive)
59 | O=C(O)CCCC(=O)Nc1ccc(Oc2cccc(C(F)(F)F)c2)nc1 | 5.78% (inactive)
60 | CC1CN(C(=O)CCC(=O)NCc2cccnc2)c2ccccc2O1 (stereo unspecified) | 0.76% (inactive)
61 | CC(CCc1ccccc1)NC(=O)COC(=O)c1ccc(F)cc1 (stereo unspecified) | -6.34% (inactive)
62 | CN1CCN(/N=C/c2c[nH]c3ccccc23)CC1 | 0.776% (inactive)
63 | Cc1c(/C=N\NC(=O)c2cc3ccccc3o2)c2ccccc2n1C | 5.05% (inactive)
64 | COc1ccc(Cl)cc1NC(=O)[C@@H]1CCCN1C(=O)c1cccs1 | 4.64% (inactive)
65 | O=C(c1cncc(Br)c1)N1CCN(c2ccc([N+](=O)[O-])cc2)CC1 | -2.1% (inactive)
66 | Cc1cc(N2C(=O)C(O)=C(C(=O)c3ccc(C)o3)C2c2ccc(OCc3ccccc3)cc2)no1 (stereo unspecified) | -0.599% (inactive)
67 | Cc1cccc(N2CCC(NCc3c(C(=O)N4CCCCC4)nc4c(C)cccn34)CC2)c1 | -4.59% (inactive)
68 | O=C(Nc1nc2ccccc2s1)c1ccc2c(c1)OCO2 | 16.2% (active)
69 | C/C(=N\NC(=O)c1nc(C)cc(C)n1)c1ccccc1 | 31.4% (active)
70 | O=C1CCC(C(=O)N2CCN(c3ccccc3Cl)CC2)CN1CC1CCCCC1 (stereo unspecified) | 9.87% (inactive)
71 | O=C(CN1CCN(c2ccc(Cl)cc2)CC1)N1CCCC1 | 6.76% (inactive)
72 | Oc1ccccc1-c1cc(-c2ccc(Cl)cc2)n[nH]1 | 29% (active)

Row | Compound | max response
73 | COc1cccc(CNC(=O)COc2cc(O)c3c(c2)OC(C)(C)CC3=O)c1 | 6.81% (inactive)
74 | CC(=O)N1CCC(C(=O)Nc2nc(-c3ccccc3)ns2)CC1 | 0.624% (inactive)
75 | COc1cc(OC)c(C(=S)N2CCCC2)cc1OC | -2.47% (inactive)
76 | CC(C)c1ccc(S(=O)(=O)N2CCN(C(=O)c3ccc(N4CCCC4)c([N+](=O)[O-])c3)CC2)cc1 | 21.7% (inactive)
77 | O=C(Nc1ccc(N2CCCC2=O)cc1)c1cncc(Br)c1 | 1.75% (inactive)
78 | O=C(CN1CCN(c2ccc(O)cc2)CC1)Nc1ccc(-c2ccccc2)cc1 | -0.918% (inactive)
79 | O=C(O)CCCCCCCCc1cn(CN2C(=O)c3ccccc3C2=O)nn1 | 1.15% (inactive)
80 | Cc1ccc(CS(=O)(=O)c2ncc(Cl)c(C(=O)Nc3nnc(C)s3)n2)cc1 | 66% (active)
81 | CC(C)c1ccc(/C=C/C(=O)NNC(=O)c2cccnc2)cc1 | 10.9% (inactive)
82 | O=C(Nc1cc(C(F)(F)F)ccc1Cl)c1cc2nc3c(c(C(F)(F)F)n2n1)CCCC3 | -1.76% (inactive)
83 | CCC1(C)Cc2c(sc3nc(SC)nc(N)c23)CO1 (stereo unspecified) | 8.94% (inactive)
84 | CN(CCC(=O)Nc1cc(S(=O)(=O)N(C)C)ccc1Cl)CC(=O)Nc1ccc(F)cc1 | -1.74% (inactive)
85 | Cc1cccnc1NC(=O)CSc1nnc(COc2ccc(C(C)C)cc2)n1C | -8.69% (inactive)
86 | COc1cccc(N(CC(=O)NC2CCCCCC2)S(=O)(=O)c2ccccc2)c1 | 1.89% (inactive)
87 | N#CC(C#N)=CN=c1ccn(Cc2ccc(Cl)cc2Cl)cc1 | -0.809% (inactive)
88 | CC(Sc1nnc(COc2ccccc2)n1-c1ccccc1)C(=O)O (stereo unspecified) | -3.12% (inactive)
89 | CC(C)CCNC(=O)Cn1c(=O)oc2cc(S(=O)(=O)N3CC(C)CC(C)C3)ccc21 (stereo unspecified) | -7.3% (inactive)
90 | O=C(CN(C(=O)CNC(=O)c1cccs1)c1cccc(F)c1)NC1CCCCC1 | 0.305% (inactive)
91 | Cc1cccc(NC(=O)c2ccc3c(=O)n(CC4CCCO4)c(=S)[nH]c3c2)c1 (stereo unspecified) | 10.1% (inactive)
92 | CN1CCN(c2nc(Nc3ccc(O)cc3)nc3ccccc23)CC1 | -3.27% (inactive)
93 | C=CCN(C(=O)Nc1ccc2oc(C)nc2c1)c1ccccc1 | 44.6% (active)
94 | Cc1coc2c1c(C)cc1oc(=O)c(CC(=O)NCC(=O)N[C@H](C(=O)O)C(C)C)c(C)c12 | -5.82% (inactive)
95 | CCOC(=O)C1(CCOC)CCN(Cc2ccc(C(=O)OC)cc2)CC1 | 19.1% (active)
96 | O=C(Nc1ncc([N+](=O)[O-])s1)C1COc2ccccc2O1 (stereo unspecified) | 49.4% (active)
